# Tau filament bind: binders of human tau filaments; P10636; recombinant tau filaments, thioflavin S fluorescence, 15 h; filaments grown with octadecylsulfate alongside compound; Potency, µM (top dose mostly 57.1 µM), without a hit: top-dose activity change, negative = inhibition; actives 2% (n = 71,000); AID 596;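 further: on the % scale 0 is the no-effect control and ±100 the full control effect; actives lower thioflavin S fluorescence by blocking filaments or displacing dye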
#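 Tau 2 uM in ThS buffer dispensed; compound added; 60 uM ODS added (finals 1 uM tau, 30 uM ODS); 15 h 37 C; fluor ex450/em510.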
# Hsp90 Hop PPI: changes Hsp90-Hop TPR2A binding signal, up or down. AlphaScreen TPR2A-His6 binding biotin-Hsp90 C-terminal peptide. Potency, µM (top dose mostly 57 µM), inactives show at the top dose activity change, negative = inhibition. actives 0.44% (n = 71,000). AID 595; active means well fitted curve in either direction with a large enough effect; inconclusive means small, poorly fitted or top-dose-only effect, or another doubt; further: on the % scale 0 is the no-effect control and ±100 the full control effect
# GBA mod: human lysosomal glucosylceramidase modulation; purified enzyme, resorufin glucoside fluorescence (screen aimed at inhibitors), 20 min; Potency, µM; actives 1.1% (n = 48,000); in the data active means potency below about 15 µM; inconclusive means mostly about 16 µM to 33 µM;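 further: the screen sought inhibitors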
#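 Wild-type enzyme at 0.2 nM final in 50mM citric acid/KH2PO4, 10mM sodium taurocholate, 0.01% tween-20, pH 5.9, with resorufin beta-D-glucopyranoside at 30 uM final. Compounds titrated, 20 min at RT, red fluorescence read; AC50 from titration.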
# 15-hLO inh: inhibitors of human 15-lipoxygenase (ALOX15); actives 1.4% (n = 74,000); P16050; Potency, µM (doses to about 57.1 µM), for the others: at the highest dose activity change, negative = inhibition, actives largely listed as inhibitors; purified 15hLO-1, xylenol orange hydroperoxide absorbance; further: on the % scale 0 is the no-effect control and ±100 the full control effect; nearly all actives have a fitted effect of over 55% in size
# Target sequence (P16050 whole entry, looked up): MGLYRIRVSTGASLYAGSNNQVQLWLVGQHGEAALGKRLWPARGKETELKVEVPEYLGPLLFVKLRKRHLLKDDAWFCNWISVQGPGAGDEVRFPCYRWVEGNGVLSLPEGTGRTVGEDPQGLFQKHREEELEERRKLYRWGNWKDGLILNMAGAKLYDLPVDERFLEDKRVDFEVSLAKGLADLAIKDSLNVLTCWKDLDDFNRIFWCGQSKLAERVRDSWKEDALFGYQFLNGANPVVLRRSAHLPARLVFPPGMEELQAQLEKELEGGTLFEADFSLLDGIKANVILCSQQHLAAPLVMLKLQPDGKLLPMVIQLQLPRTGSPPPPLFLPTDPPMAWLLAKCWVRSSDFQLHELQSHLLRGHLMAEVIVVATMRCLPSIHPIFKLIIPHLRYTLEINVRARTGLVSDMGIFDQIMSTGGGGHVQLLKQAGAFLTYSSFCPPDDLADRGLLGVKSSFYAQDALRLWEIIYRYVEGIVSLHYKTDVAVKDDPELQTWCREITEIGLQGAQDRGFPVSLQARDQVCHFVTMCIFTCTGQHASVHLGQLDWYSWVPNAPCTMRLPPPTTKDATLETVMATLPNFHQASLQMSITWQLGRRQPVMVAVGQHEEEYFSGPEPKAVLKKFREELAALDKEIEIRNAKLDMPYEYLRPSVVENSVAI
#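 40 nM 15hLO-1 + cpd, 15 min RT; start w/ 50 uM AA (final), 6 min RT; stop/detect w/ 200 uM XO + 300 uM Fe(II) in 50 mM H2SO4, 30 min; A573/A405. Buffer 25 mM Hepes pH 7.5, 0.01% Triton X-100. No-enzyme wells as negative control.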
# USP2a inhib: inhibitors of human ubiquitin-specific protease USP2a; O75604; USP2a enzymatic assay, qHTS inhibition; Potency, µM (highest dose often 38.3 µM), for inactives: at the top dose activity change, negative = inhibition, actives largely listed as inhibitors; actives 0.1% (n = 60,000); further: nearly all actives have a fitted effect of over 60% in size
#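 USP2 core (20 nM final) was preincubated with compound for 30 min at RT in 20 mM Tris-HCl pH 8.0, 2 mM CaCl2, 2 mM beta-mercaptoethanol; Ub-PLA2 (20 nM) plus NBD C6-HPC (20 uM) then added, fluorescence read after 2.5 h.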
# PK Bst: modulators of Bacillus stearothermophilus pyruvate kinase; purified pyruvate kinase, luminescence ATP production; ribose 5-phosphate activator present at AC10; Potency, µM; actives 1.2% (n = 51,000); in the data active means potency below about 11 µM; inconclusive means mostly about 12 µM to 25 µM;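 the screen sought inhibitors and activators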;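 further: scaled between full activation by ribose 5 phosphate and full inhibition by luteolin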
# * marks the source's active call; other numbers are inactive results; i = inactive; ? = inconclusive; . = no result shown; ! = repeats disagree; [ ] = another dose, or the depositor's remark. A selection: hits, their analogues and other compounds. The true share with any hit is near 4.6%. Unless noted, the call rests on the fitted dose curve; in most records, active means well fitted curve in the direction sought with a large enough effect; inconclusive means small, poorly fitted or top-dose-only effect, or another doubt; inactive means no such curve, though single readings can be large; an effect the other way counts as inactive or inconclusive. Potency means the concentration at half of the fitted maximal effect.
SMILES,Tau filament bind,Hsp90 Hop PPI,GBA mod,15-hLO inh,USP2a inhib,PK Bst
COc1ccc(N2CCN(C(=O)COc3ccc4ccccc4c3)CC2)cc1,-5.1%,-2.1%,>76.9,0.7%,14.7%,>57
O=C(NCC1CCCO1)c1c(O)c2cccc3c2n(c1=O)CC3 (stereo unspecified),-4.5%,-2.2%,.,5.9%,4.6%,>57
Cn1c(=O)c2c(nc(NC(Cc3ccccc3)C(=O)O)n2Cc2ccccc2)n(C)c1=O (stereo unspecified),-2.9%,-5.9%,>76.9,25.1µM*,15.9%,>57
O=C(CNC(=O)c1ccco1)NCC(=O)OCc1ccccc1Br,8.0%,-0.5%,>76.9,-1.5%,-2.6%,>57
CCOC(=O)c1cnc(-n2nc(C)cc2C)nc1Nc1ccc(N(C)C)cc1,12.6µM*,-24.8%,>76.9,20.3%,16.5%,>57
O=C1CN(CC(=O)N2CCCCC2)c2ccccc2O1,31.6µM*,-10.0%,>76.9,?,1.9%,>57
Cc1nc(NCc2ccccc2)c2nc(-c3ccccc3)n(CCN3CCOCC3)c2n1,7.4%,-5.2%,.,20µM*,.,.
COc1cc(C2c3c(oc4cc(C)c(C)cc4c3=O)C(=O)N2c2cc(C)ccn2)ccc1O (stereo unspecified),5.01µM*,?,>76.9,-6.0%,14.3%,>57
Oc1ccccc1C1=Nc2nc3ccccc3n2C(c2ccccc2)C1 (stereo unspecified),7.94µM*,-21.0%,14.9*,-18.3%,41.1%,.
CC(C)c1ccc(NC(=O)C2CC(=O)N=C(N)S2)cc1 (stereo unspecified),-10.5%,-4.7%,3.77*,25.1µM*,3.8%,>57
O=C1OC(Nc2nc3ccccc3s2)c2ccccc21 (stereo unspecified),0.6%,-3.6%,15.1*,-0.1%,-0.7%,>57
O=C(O[C@@H]1Cc2c(O)cc(O)cc2OC1c1ccc(O)c(O)c1)c1cc(O)c(O)c(O)c1 (stereo partly specified),.,.,.,6.31µM*,?,.
COc1ccc(-c2nnc(SCC#N)o2)cc1,0.2%,2.2%,>76.9,2.7%,-10.9%,>57
FC(F)(F)c1cnc2c(c1)Nc1ccccc1S2,-0.3%,0.2%,>76.9,-2.6%,-7.2%,.
COc1cc(NC(=O)C2CCCCN2)ccc1OCC(C)C (stereo unspecified),-21.5%,0.8%,>76.9,-27.6%,4.6%,>57
COc1cccc(Nc2nc(-c3sc(N)nc3C)cs2)c1,12.6µM*,?,i,-1.0%,41.5%,i
O=C(CN1C(=O)C2C3c4ccccc4C(c4ccccc43)C2C1=O)N1CCOCC1 (stereo unspecified),-6.9%,-2.3%,>76.9,6.0%,-4.8%,.
CCc1cc(C(=O)Cc2ccc(F)cc2)c(O)cc1O,-13.3%,-2.1%,.,?,-1.6%,.
NC(=O)Cn1c(=O)n(CCCC(=O)NC2CCN(Cc3ccccc3)CC2)c(=O)c2ccccc21,-1.6%,0.8%,>76.9,4.6%,7.6%,>57
CCCCCC(=O)Nc1ccc(Cl)cn1,-5.9%,2.6%,>76.9,5.7%,2.4%,>57
CCc1c(C(=O)Nc2cc(C)ccc2OC)[nH]c(C)c1C(C)=O,-1.3%,-4.3%,>76.9,-13.9%,19.4%,>57
CCn1c(=O)cc(OCC(=O)Nc2ccccc2N2CCN(C)CC2)c2ccccc21,37.2%,-1.0%,.,1.0%,.,.
Cc1ccc(N(CC(=O)O)S(=O)(=O)c2cccc3nonc23)cc1,-4.9%,1.8%,>76.9,-1.5%,-1.0%,>57
COc1ccc(C(c2sc3nc(C)nn3c2O)N2CCN(Cc3ccccc3)CC2)cc1OC (stereo unspecified),-7.8%,?,.,16.1%,.,.
O=C(NCCN1CCOCC1)NC1(C(F)(F)F)Oc2ccc(Cl)cc2O1 (stereo unspecified),-0.2%,1.3%,9.78*,3.16µM*,6.2%,>57
SMILES,Tau filament bind,Hsp90 Hop PPI,GBA mod,15-hLO inh,USP2a inhib,PK Bst
O=C(CSc1ccc2nnc(-c3cccc(F)c3)n2n1)NCC1CCCO1 (stereo unspecified),-8.2%,3.5%,>76.9,?,-7.6%,>57
COc1ccc(NC(=O)NCCN2CCN(c3cccc(Cl)c3)CC2)cc1,39.9%,-0.7%[2.3 µM],.,-6.1%,.,.
O=C(Nc1cccnc1)C1CCCN1S(=O)(=O)c1ccc(Cl)c(Cl)c1 (stereo unspecified),-1.1%,-4.9%,.,-2.9%,5.1%,4.69*
COc1ccccc1N(CCC#N)C(=O)CSc1ccc2c(c1)OCCO2,9.8%,-3.3%,>76.9,4.8%,3.9%,>57
COc1ccc(-c2nc(N)nc(C)c2Oc2ccccc2Br)c(O)c1,-20.9%,-16.2%,>76.9,-22.4%,47.3%,1.86*
Clc1ccc(-c2nc3nc4ccccc4nc3n2Cc2ccco2)cc1,?,-2.5%,>76.9,-3.1%,9.7%,>57
Cn1c(SCc2ccc(Br)cc2)nnc1-c1cccs1,24.0%,-1.7%,>76.9,2.7%,9.9%,>57
CC(=O)C(C(C)=O)c1c(Cl)c(O)c(O)c2c(C(=O)c3ccccc3)coc12,25.1µM*,-26.6%,>76.9,2.51µM*,62.5%[46.1 µM],>57
NNC(=O)CCSc1ccccc1,3.6%[11.4 µM],-3.1%[11 µM],.,7.7%[11.4 µM],.,.
Nc1nc(CN2CCN(c3ccc(F)cc3)CC2)nc(N2CCCc3ccccc32)n1,8.0%,-4.8%,10.4*,3.7%,38.9%,>57
O=C(c1ccc(Br)o1)N1CCN(c2ccccc2F)CC1,2.5%,-3.8%,>76.9,7.8%,-1.2%,>57
COc1ccc(CN(Cc2ccncc2)C(=O)CCC(=O)O)cc1,11.1%,-3.1%,?,-6.5%,35.0%,>57
O=C(CC1Nc2ccccc2NC1=O)NCc1cccnc1 (stereo unspecified),-8.2%,-9.8%,>76.9,15.8µM*,-0.8%,>57
O=c1cnc2cnc(Oc3cccc(Cl)c3)nc2n1CCc1ccccc1,25.1µM*,-10.9%,.,-11.2%,-14.2%,.
COc1cc2c(cc1OC)C(C(=O)Nc1cccc(C)n1)C(c1cccnc1)N(C)C2=O (stereo unspecified),5.7%,-1.3%,>76.9,?,1.0%,>57
COc1cc(-c2cc(OC)c3c(C)oc(C)c3c(=O)c2)ccc1O,-27.7%,-11.9%,>76.9,25.1µM*,18.1%,>57
N#Cc1c(N)n[nH]c1-c1cc2c([nH]1)CCCC2,-1.7%,-12.2%,.,-28.0%,0.7%,6.28*
COc1cc(/C=N\n2nnnc2N)ccc1OCc1ccc(F)cc1,228.6%,-2.0%,.,?,15.1%,.
O=C(CN1CCN(CCC(=O)Nc2ccccc2F)CC1)Nc1ccc(Cl)cc1,2.5%,0.1%,>76.9,0.8%,19.9%,>57
COc1ccccc1CN(Cc1cc2cc(C)ccc2[nH]c1=O)Cc1nnnn1Cc1ccco1,54.1%,-27.8%,>76.9,7.94µM*,38.9%,>57
CN1CCN(c2ncc3nc(-c4cc(F)cc(F)c4)c(=O)n(Cc4cccs4)c3n2)CC1,3.16µM*,-5.4%,.,2.3%,208.8%,.
CCOC(=O)NC1(Nc2ccc(Cl)cn2)Oc2ccccc2O1,4.3%,0.2%,>76.9,25.1µM*,-4.1%,>57
N#CCCn1cc(/C=N/O)c(-c2ccc(-c3ccccc3)cc2)n1,116.8%,0.5%,.,-5.4%,6.7%,.
O=C(Nc1nc(-c2ccccc2)cs1)C1CCCO1 (stereo unspecified),-10.4%,-2.3%,>76.9,-11.6%,-1.8%,>11.4
COc1ccc(C(c2nnnn2Cc2ccc(F)cc2)N2CCN(c3ccc(OC)cc3)CC2)cc1 (stereo unspecified),10µM*,?,>76.9,-11.0%,16.7%,>57
COc1ccccc1Nc1nc(N)nc(CN2CCN(c3ccccc3F)CC2)n1,-9.8%,?,2.37*,18.9%,31.2%,>57
CCS(=O)(=O)N1CCC(C(=O)OCC(=O)c2ccc(Br)cc2)CC1,10.5%,-1.1%,>76.9,6.6%,-1.7%,>57
CCOC(=O)C1CCN(c2c(N3CCCCCC3)c(=O)c2=O)CC1,-9.7%,-1.1%,.,-0.1%,.,.

# High-throughput results as filed in PubChem.
